Assay [1] can be described thus: qHTS assay to test for compound auto fluorescence at 460 nm (blue) in HEK293 cells (AID 720678). The essentials: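 Blue-channel (Ex/Em 405/460 nm) intensity measured in HEK293 cultures after overnight compound exposure at 37C; signal expressed relative to triamterene. Cells plated 2,000 per well in 10% dialyzed FBS medium and allowed 4-5 hr to attach.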
Background: Quantitative high-throughput screening tests each substance at several concentrations.

Assay [2] can be described thus: qHTS assay to test for compound auto fluorescence at 590 nm (red) in HEK293 cells (AID 720679). The essentials:
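Red-channel autofluorescence (Ex/Em 540/590 nm; Rose Bengal sodium reference) was measured after overnight 37C, 5% CO2 exposure of attached HEK293 cells, 2,000 per well in medium with 10% dialyzed FBS.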

Assay [3] can be described thus: qHTS assay to test for compound auto fluorescence at 590 nm (red) in HepG2 cell free culture (AID 720684). The essentials:
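Ex 540 / Em 590 nm read of compound in cell-free MEM (10% FBS). Rose Bengal sodium reference.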

Assay [4] deals with Glucocorticoid receptor (Homo sapiens) (UniProt P04150). Nature of the assay: qHTS assay to identify small molecule agonists of the glucocorticoid receptor (GR) signaling pathway (AID 720691; active means well fitted activation curve with a large enough effect in the signal ratio in the repeat runs, not every such curve was filed as active; inconclusive means weak or mixed curves, or effect the other way; inactive means no such curve, though single readings can be large or run the other way; the % refers to the signal ratio). The essentials:
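Compounds in DMSO, alongside positive controls, were added to GR-bla HeLa reporter cells and incubated 18 h at 37 C; GRE-driven beta-lactamase was detected by fluorescence after 2 h with FRET substrate at room temperature.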

A short description of assay [5]: qHTS assay for identifying genotoxic compounds that show differential cytotoxicity against isogenic chicken DT40 cell lines with known DNA damage response pathways - wild type cell line (AID 743012). Further: nearly all actives have a fitted effect of over 60% in size. Further: potency means the concentration at half of the fitted maximal effect. The essentials:
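Viability of DNA repair-proficient chicken DT40 cells was assessed by CellTiter-Glo luminescence following 40 h compound exposure at 37 C/5% CO2.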

Assay [6] is described as follows: qHTS assay to identify small molecule antagonists of the androgen receptor (AR) signaling pathway - cell viability counter screen (AID 743033; further: nearly all actives have a fitted effect of over 45% in size; further: potency means the concentration at half of the fitted maximal effect).
Assay [7] is described as follows: qHTS assay to identify small molecule antagonists of the androgen receptor (AR) signaling pathway using the MDA cell line - cell viability counter screen (AID 743041; further: nearly all actives have a fitted effect of over 45% in size; further: potency means the concentration at half of the fitted maximal effect). The essentials: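 In this qHTS counter assay, fluorescence intensity after CellTiter-Fluor addition indicated viability of MDA-kb2 AR-luc cells given compounds and R1881 for 16 h at 37C.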
In assay [8] the target is Estrogen receptor (Homo sapiens) (UniProt P03372). Nature of the assay: qHTS assay to identify small molecule agonists of the estrogen receptor alpha (ER-alpha) signaling pathway (AID 743075; calls by dose curve;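 further: HEK293 GripTite cells with ER-alpha and UAS-driven beta-lactamase reporter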; further: potency means the concentration at half of the fitted maximal effect).
Assay [9] shares this target. Put plainly: qHTS assay to identify small molecule agonists of the estrogen receptor alpha (ER-alpha) signaling pathway using the BG1 cell line (AID 743079). Further: nearly all actives have a fitted effect of over 20% in size. Further: potency means the concentration at half of the fitted maximal effect.
A short description of assay [10]: qHTS assay to identify small molecule antagonists of the estrogen receptor alpha (ER-alpha) signaling pathway using the BG1 cell line (AID 743080; calls by dose curve;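 further: BG1 cells stimulated with 17beta-estradiol alongside compound; series mostly up to about 70 µM; nearly all actives have a fitted effect of over 25% in size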). The essentials: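 Luciferase inhibition measured with ONE-Glo after 30 min at RT in BG1Luc4E2 cells given test compounds and 17beta-estradiol for 21.5 h at 37 C; CellTiter-Fluor viability read in the same wells beforehand.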

Assay [11] has as its target Peroxisome proliferator-activated receptor gamma (Homo sapiens) (UniProt P37231). Put plainly: qHTS assay to identify small molecule agonists of the peroxisome proliferator-activated receptor gamma (PPARg) signaling pathway (AID 743094; active means well fitted activation curve with a large enough effect in the signal ratio in the repeat runs, not every such curve was filed as active; inconclusive means weak or mixed curves, or effect the other way; inactive means no such curve, though single readings can be large or run the other way; the % refers to the signal ratio). The essentials:
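Agonism was assessed in a beta-lactamase reporter system, HEK293H cells with a stably integrated UAS-bla construct under PPARg control; the 17 h treatment at 37C preceded a 1 h room-temperature FRET substrate read.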

Assay [12] deals with Nuclear receptor subfamily 1 group I member 2 (Rattus norvegicus) (UniProt Q9R1A7). Put plainly: Rat pregnane X receptor (rPXR) activation by small molecules, qHTS assay (AID 1346983). Further: nearly all actives have a fitted effect of over 20% in size. The conditions noted are these: rPXR luciferase reporter cells, One-Glo luminescence, 24 h; max activation: active compounds read high. The essentials:
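Cell-based rPXR luciferase reporter assay, 2,000 cells per well, rested 5hr at 37 C before compound addition in DMSO, then 24 hr at 37 C. One-Glo reagent was added and luminescence read after 30 min at room temperature.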

The target of assay [13] is Nuclear receptor subfamily 1 group I member 2 (Homo sapiens) (UniProt O75469). Put plainly: CYP3A4 induction through human pregnane X receptor (PXR) by small molecules, qHTS assay (AID 1346984). Further: nearly all actives have a fitted effect of over 40% in size. The essentials: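 Cells (DPX-2; HepG2 with PXR element plus CYP3A4-promoter luciferase) settled 5hr, then were treated 24hr at 37C. A 3hr, 3uM-final Luciferin-IPA step preceded luminescence measurement with One-Glo.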

Assay [14] shares this target. Nature of the assay: Human pregnane X receptor (PXR) activation by small molecules, qHTS assay (AID 1346985). Further: nearly all actives have a fitted effect of over 40% in size. The essentials:
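DPX-2 cells (HepG2 co-transfected with a PXR response element and a CYP3A4-promoter luciferase construct) were seeded at 2,000 per well, rested 5 hr at 37C, then exposed to DMSO-dissolved compounds for 24 hr. Activation was read as luciferase luminescence.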

Assay [15] is described as follows: qHTS assay for small molecule agonists of the p53 signaling pathway - cell viability (AID 651633; calls by dose curve; further: nearly all actives have a fitted effect of over 30% in size; further: potency means the concentration at half of the fitted maximal effect). The essentials: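 p53RE-bla cells, seeded at 4,000 per well and rested 5 h at 37 C/5% CO2, received compounds in DMSO for 16 h at 37 C. CellTiter-Glo was then added, and luminescence was read after 30 min at room temperature to gauge cytotoxicity.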
The nature of assay [16]: qHTS assay for identifying genotoxic compounds that show differential cytotoxicity against isogenic chicken DT40 cell lines with known DNA damage response pathways - Rev3 mutant cell line (AID 743014). Further: nearly all actives have a fitted effect of over 55% in size. Further: potency means the concentration at half of the fitted maximal effect.
Assay [17] can be described thus: qHTS assay to identify small molecule antagonists of the thyroid receptor (TR) signaling pathway - cell viability counter screen (AID 743064). Further: nearly all actives have a fitted effect of over 50% in size. Further: potency means the concentration at half of the fitted maximal effect. The essentials: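 Counter screen for cytotoxicity: compound plus T3 (1 nM final) on GH3.TRE-Luc cells, 23.5 h at 37 °C, then fluorescence viability readout with CellTiter-Fluor.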
Assay [18] is described as follows: qHTS assay to identify small molecule that activate the aryl hydrocarbon receptor (AhR) signaling pathway - cell viability counter screen (AID 743086). Further: nearly all actives have a fitted effect of over 45% in size. Further: potency means the concentration at half of the fitted maximal effect. The essentials: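 HepG2-AhR-luc (HG2L7.5c1) cells, 4000/well, were preincubated 5 h at 37C, exposed to compound in qHTS format for 24 hr at 37C, then given CellTiter-Fluor for 30 min; viability was read as fluorescence in the reporter wells.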

The nature of assay [19]: qHTS assay for small molecule agonists of the p53 signaling pathway (AID 651631; calls by dose curve; further: nearly all actives have a fitted effect of over 15% in size; further: potency means the concentration at half of the fitted maximal effect). The essentials:
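Stably transfected HCT-116 cells (beta-lactamase behind p53 response elements) get compounds after a 5 h settling period; 16 h later at 37 °C, FRET substrate is loaded and fluorescence read after 2 h.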

Assay [20] in a line: qHTS assay to test for compound auto fluorescence at 535 nm (green) in HEK293 cells (AID 720680).

Where “and” joins values, the source holds several entries; their conditions need not be identical. Equal entries are not always repeated. A number with no mark means an inactive call. Calls of active or inactive are those of the source. Unless noted, the call rests on the fitted dose curve; in most records, active means well fitted curve in the direction sought with a large enough effect in the repeat runs; inconclusive means weak or mixed curves; inactive means no such curve, though single readings can be large; an effect the other way counts as inactive or inconclusive.
On the % scale 0 is the no-effect control and ±100 the full control effect.

Glucocorticoid receptor (Homo sapiens), sequence (P04150 whole entry, looked up): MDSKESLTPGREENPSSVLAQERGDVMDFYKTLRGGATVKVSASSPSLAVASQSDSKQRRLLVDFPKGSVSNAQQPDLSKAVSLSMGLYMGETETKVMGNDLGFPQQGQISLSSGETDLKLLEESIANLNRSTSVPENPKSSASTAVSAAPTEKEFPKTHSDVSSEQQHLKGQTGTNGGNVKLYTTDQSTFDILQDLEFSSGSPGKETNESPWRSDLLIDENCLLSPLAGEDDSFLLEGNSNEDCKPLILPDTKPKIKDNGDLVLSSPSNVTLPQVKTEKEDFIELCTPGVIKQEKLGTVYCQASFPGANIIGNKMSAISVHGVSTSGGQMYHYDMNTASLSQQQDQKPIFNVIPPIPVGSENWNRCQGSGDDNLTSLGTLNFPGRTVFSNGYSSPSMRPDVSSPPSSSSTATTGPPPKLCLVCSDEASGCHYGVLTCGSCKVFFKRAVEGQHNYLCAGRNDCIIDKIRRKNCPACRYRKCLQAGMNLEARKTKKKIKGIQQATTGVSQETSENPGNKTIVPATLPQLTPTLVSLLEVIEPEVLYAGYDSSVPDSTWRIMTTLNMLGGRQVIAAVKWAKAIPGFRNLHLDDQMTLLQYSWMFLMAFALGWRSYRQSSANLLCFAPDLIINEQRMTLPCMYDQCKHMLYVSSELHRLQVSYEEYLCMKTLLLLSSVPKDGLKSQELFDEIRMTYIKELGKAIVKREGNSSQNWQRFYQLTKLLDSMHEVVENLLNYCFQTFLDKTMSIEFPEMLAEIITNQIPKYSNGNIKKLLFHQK
Peroxisome proliferator-activated receptor gamma (Homo sapiens), sequence (P37231 whole entry, looked up): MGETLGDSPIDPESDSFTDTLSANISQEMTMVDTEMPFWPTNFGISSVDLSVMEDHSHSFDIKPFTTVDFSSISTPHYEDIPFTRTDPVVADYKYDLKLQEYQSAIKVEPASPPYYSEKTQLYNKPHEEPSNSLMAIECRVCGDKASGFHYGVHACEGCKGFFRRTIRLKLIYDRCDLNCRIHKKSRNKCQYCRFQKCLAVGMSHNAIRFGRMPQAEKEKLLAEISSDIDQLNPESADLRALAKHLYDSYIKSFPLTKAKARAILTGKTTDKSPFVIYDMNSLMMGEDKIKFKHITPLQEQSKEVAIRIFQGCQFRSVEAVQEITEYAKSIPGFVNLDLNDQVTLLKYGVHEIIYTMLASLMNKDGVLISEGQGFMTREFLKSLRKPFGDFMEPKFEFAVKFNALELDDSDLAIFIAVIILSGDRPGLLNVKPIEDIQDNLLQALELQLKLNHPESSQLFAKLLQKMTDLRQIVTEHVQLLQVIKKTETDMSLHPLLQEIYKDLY
Nuclear receptor subfamily 1 group I member 2 (Rattus norvegicus), sequence (Q9R1A7 whole entry, looked up): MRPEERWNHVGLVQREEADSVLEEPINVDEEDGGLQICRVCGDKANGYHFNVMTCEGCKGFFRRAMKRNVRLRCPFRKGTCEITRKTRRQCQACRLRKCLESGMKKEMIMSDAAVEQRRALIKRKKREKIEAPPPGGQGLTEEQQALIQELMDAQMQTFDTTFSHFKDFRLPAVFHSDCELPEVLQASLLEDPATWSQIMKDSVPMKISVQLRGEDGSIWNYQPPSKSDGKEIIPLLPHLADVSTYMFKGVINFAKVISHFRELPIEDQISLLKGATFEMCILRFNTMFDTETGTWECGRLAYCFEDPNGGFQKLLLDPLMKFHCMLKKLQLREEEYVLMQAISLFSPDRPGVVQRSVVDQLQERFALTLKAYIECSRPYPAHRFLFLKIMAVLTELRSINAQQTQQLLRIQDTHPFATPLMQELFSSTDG
Estrogen receptor (Homo sapiens), sequence (P03372 whole entry, looked up): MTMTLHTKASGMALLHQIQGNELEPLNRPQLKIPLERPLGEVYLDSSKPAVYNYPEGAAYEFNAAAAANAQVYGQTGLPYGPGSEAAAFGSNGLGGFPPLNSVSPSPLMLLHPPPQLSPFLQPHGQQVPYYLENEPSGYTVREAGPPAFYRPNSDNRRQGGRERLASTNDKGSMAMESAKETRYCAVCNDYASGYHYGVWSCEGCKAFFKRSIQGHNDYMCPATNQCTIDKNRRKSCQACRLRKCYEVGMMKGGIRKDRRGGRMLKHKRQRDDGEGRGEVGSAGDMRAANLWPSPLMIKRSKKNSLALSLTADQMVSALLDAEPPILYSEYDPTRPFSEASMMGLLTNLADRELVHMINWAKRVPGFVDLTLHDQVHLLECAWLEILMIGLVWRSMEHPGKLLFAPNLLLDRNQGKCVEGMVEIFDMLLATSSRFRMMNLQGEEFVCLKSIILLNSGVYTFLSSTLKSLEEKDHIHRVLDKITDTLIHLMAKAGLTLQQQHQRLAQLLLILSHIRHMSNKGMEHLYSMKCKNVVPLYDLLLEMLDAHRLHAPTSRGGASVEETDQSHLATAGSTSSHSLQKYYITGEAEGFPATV

`OC(c1ccccc1)(c1ccccc1)C1CN2CCC1CC2` (stereo not drawn): the Potency entry in assay [1], in [4], in assay [6], in assay [7], in [8] and in assay [9] was “inactive” throughout. In addition, the Potency entry in [10], in assay [11], in assay [13] and in [14] was “inactive” each time. Moreover, the call in [2] and in assay [3] was inactive. Further, in assay [5], the Potency is 26.6 µM (active). The max activation in assay [12] was 17.5%.

Regarding `C[C@H]1CC[C@]2(NC1)O[C@H]1C[C@H]3[C@@H]4CC[C@H]5C[C@@H](O[C@@H]6O[C@H](CO)[C@H](O[C@@H]7O[C@H](CO)[C@@H](O)[C@H](O[C@@H]8OC[C@@H](O)[C@H](O)[C@H]8O)[C@H]7O[C@@H]7O[C@H](CO)[C@@H](O)[C@H](O)[C@H]7O)[C@H](O)[C@H]6O)CC[C@]5(C)[C@H]4CC[C@]3(C)[C@H]1[C@@H]2C`, the Potency in assay [15] is 2.11 µM (active); in [5], 1.88 µM (active); in assay [16] it was 2.37 µM (active); in [6], 4.77 µM (active); in [7] it was 6.68 µM (active); in assay [17], 2.37 µM (active). Besides, the figures for the Potency in assay [8] and in assay [18] were 9.52 µM [inconclusive] (active) and 5.96 µM (active), respectively. Further, the Potency result in assay [1], in assay [13] and in [14] was “inactive” each time. Besides, the call in assay [2] and in assay [3] was inactive. The max activation in assay [12] is -24.3%.

With `C[C@]12CC[C@H]3[C@@H](CCC4=C(Cl)C(=O)CC[C@@]43C)[C@@H]1CC[C@@H]2O`, the Potency entry in assay [19], in assay [20], in [6], in assay [7], in assay [17] and in assay [11] was “inactive” each time. In addition, the Potency result in assay [13] was “inactive”. For the same molecule, the molecule was called inactive in assay [2]. Also, the Potency in assay [5] is 16.8 µM (active); in [16], 9.44 µM (active); in assay [8], 2.68 µM [inconclusive] (active); in [9] it was 1.5 µM (active). For the same molecule, in [12], the max activation is -0.226%.

In the case of `O=c1[nH]cc(N(CCCl)CCCl)c(=O)[nH]1`, in assay [19], the Potency is 21.1 µM (active). Further, the Potency entry in assay [1], in assay [20], in assay [4], in [5], in [6] and in assay [7] was “inactive” in each case. The Potency result in assay [17], in assay [8], in [9], in [10], in [18] and in assay [11] was “inactive” throughout. The Potency result in [13] and in assay [14] was “inactive” each time. The molecule was called inactive in assay [2]. Moreover, the max activation in [12] is -3.28%.

Consider `CCNC(C)Cc1cccc(C(F)(F)F)c1` (stereo not drawn), for which the Potency entry in [15], in assay [1], in [20], in assay [4], in assay [6] and in assay [7] was “inactive” in each case. In addition, the Potency result in assay [17], in assay [8], in [9], in assay [10], in assay [18] and in assay [11] was “inactive” throughout. Moreover, the Potency result in assay [13] and in assay [14] was “inactive” each time. Besides, the molecule was called inactive in assay [2] and in assay [3]. Further, the max activation in [12] was -1.05%.

With `CC(N)Cc1ccc(O)cc1` (stereo not drawn), the Potency entry in assay [19], in assay [1], in assay [20], in assay [4], in assay [5] and in assay [16] was “inactive” throughout. The Potency result in assay [7], in [17], in [8], in [9], in assay [10] and in assay [18] was “inactive” each time. Further, the Potency result in assay [11], in [13] and in assay [14] was “inactive” each time. In addition, the molecule was called inactive in assay [2]. Also, the max activation in [12] was -0.925%.

`C[N+]1([O-])[C@@H]2CC[C@H]1CC(OC(=O)C(CO)c1ccccc1)C2` (stereo partly drawn): the Potency result in [15], in [1], in assay [20], in [4], in assay [16] and in assay [7] was “inactive” throughout. Also, the Potency result in [17], in assay [8], in assay [9], in [10], in assay [18] and in assay [11] was “inactive” in each case. Besides, the Potency result in assay [13] and in [14] was “inactive” each time. In assay [2], the call was inactive. The max activation in assay [12] was -0.187% and -0.592%.

These data come from PubChem BioAssay (Tox21).
